Results published in PubChem BioAssay AID1851 (National Center for Advancing Translational Sciences (NCATS), 2009).
Where “and” joins values, the source holds several entries; their conditions need not be identical. Identical values can stand only once. In all, about 16,000 compounds went through this assay and about 4,000 (25%) were called active. Roughly 26% stayed inconclusive and do not appear here. Calls come from the whole dose curve; as a rule, active = well fitted curve in the direction sought with a large enough effect; inconclusive = small, poorly fitted or top-dose-only effect, or effect the other way; inactive = no such curve, though single readings can be large or run the other way. Not all results are given here.

molecular target: Cytochrome P450 2C9 (Homo sapiens) (UniProt P11712); experiment: Cytochrome panel assay with activity outcomes; settings: recombinant CYP, pro-luciferin dealkylation, luminescence, p450-cyp2c9; series mostly up to 57.1 µM
Sequence (P11712 whole entry, looked up): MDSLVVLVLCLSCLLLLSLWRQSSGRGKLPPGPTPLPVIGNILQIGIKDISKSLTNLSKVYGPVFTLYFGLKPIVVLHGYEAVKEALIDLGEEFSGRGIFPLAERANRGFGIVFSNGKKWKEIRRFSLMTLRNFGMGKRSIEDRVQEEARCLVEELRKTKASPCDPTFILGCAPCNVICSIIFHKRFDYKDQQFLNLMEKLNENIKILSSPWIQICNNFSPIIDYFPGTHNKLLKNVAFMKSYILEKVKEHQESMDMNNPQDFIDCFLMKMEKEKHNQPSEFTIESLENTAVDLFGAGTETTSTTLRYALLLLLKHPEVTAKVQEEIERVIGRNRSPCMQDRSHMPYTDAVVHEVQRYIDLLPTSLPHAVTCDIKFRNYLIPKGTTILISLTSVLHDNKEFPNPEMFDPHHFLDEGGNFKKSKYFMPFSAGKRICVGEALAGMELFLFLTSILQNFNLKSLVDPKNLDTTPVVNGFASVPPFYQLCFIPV
% is set by controls: 0 for no effect and ±100 for the full control effect.

Structure (SMILES)	AC50	activity, negative = inhibition
Cc1ccc(S(=O)(=O)NC(=O)c2cccn2C)cc1	15.8 µM (active)	
COCC(=O)N1CCC2(CC1)CCN(c1ncccn1)CC2	inactive	
COc1ccc(O[C@H]2C=C[C@@H](c3ccccc3)O[C@H]2CO/N=C(/C)CCC(=O)OC[C@@H]2O[C@H](c3ccccc3)C=C[C@@H]2Oc2ccc(OC)cc2)cc1		-3.16% [at 11.4 µM] (inactive)
CCCN(CCc1ccccc1)[C@H]1CCc2c(O)cccc2C1	inactive	
CCCn1c(-c2cccs2)nc2nc3ccccc3nc21	10 µM (active)	
COCCNc1cc(-c2ccccc2C(F)(F)F)ncn1		6.38% [at 2.29 µM] (inactive)
Cc1ccc(-c2nc3ccccc3s2)cc1NC(=S)NC(=O)c1ccccc1	3.55 µM (active)	
Cc1cnc(CNc2nc(-c3ccc(N(C)C)cc3)nc3ccccc23)cn1		-14.7% [at 2.29 µM] (inactive)
CNc1ncnc2c1ncn2[C@@H]1O[C@H](CO)[C@@H](O)[C@@H]1O	inactive	
CCC(c1nnnn1CCOC)N1CCN(C(=O)c2ccco2)CC1 (centres undefined)	inactive	
CCn1c(SCC(=O)N2CCOCC2)nc2oc3c(Cl)cc(Cl)cc3c(=O)c2c1=O	3.98 µM (active)	
CCC(=O)OCC(=O)[C@@]1(OC(=O)CC)[C@H](C)C[C@@H]2[C@H]3CCC4=CC(=O)C=C[C@]4(C)[C@]3(Cl)[C@@H](O)C[C@@]21C	inactive	
COc1ccc(-n2c(=O)c(C)nc3cnc(N(C)C)nc32)cc1	inactive	
CCN1CCCCC(=N/O)/C(=N/O)CCCC1		-7.4% [at 11.4 µM] (inactive)
C[C@H](NCCC(c1ccccc1)c1ccccc1)c1ccccc1	inactive	
Clc1ccc(-c2csc(N3CCC(c4ccccc4)C3)n2)cc1 (centres undefined)	14.1 µM (active)	
COc1cc(C(=O)N2CCC(NC(=O)C(Cc3ccc(C(C)C)cc3)NC(C)=O)CC2)cc(OC)c1OC (centres undefined)	inactive	
Cc1ncsc1C(=O)N1N=C2/C(=C/c3ccccc3)CCCC2C1c1ccccc1 (centres undefined)	2.82 µM (active)	
O=C(Nc1ccccc1)N1CCCC2(CCN(S(=O)(=O)c3ccccc3)CC2)C1	10 µM (active)	
Nc1nc(-c2ccc3ccccc3c2)cc(-c2cc(-c3ccc4ccccc4c3)nc(N)n2)n1		8.18% [at 11.4 µM] (inactive)
C=CCOC(=O)/C(=C\c1cccc2ccccc12)NC(=O)c1ccccc1	1.41 µM (active)	
CCN(CC(=O)Nc1ccc([N+](=O)[O-])cc1OC)c1ccccc1	2.82 µM (active)	
CCOC(=O)N/N=C1/C[C@@H](O)[C@@H](O)[C@@H]2[C@@H]3C(=O)N(CC)C(=O)[C@H]3CC[C@H]12		8.47% [at 11.4 µM] (inactive)

Structure (SMILES)	AC50	activity, negative = inhibition
O=C(c1cccc(F)c1)N1CCC2(CCCN(Cc3ccncc3)C2)CC1	0.631 µM (active)	
O=C=Nc1ccc(Cc2ccc(N=C=O)cc2)cc1 (tested in a mixture with another compound)		2.55% [at 11.4 µM] (inactive)
Cc1ccc(N=C/C(C(=O)C(F)(F)F)=C(\O)c2cccs2)cc1	3.55 µM (active)	
C=C(C)C1CC=C(C)/C(=N/NC(=O)c2ccc(NC(=O)c3cccc(C)c3)cc2)C1 (centres undefined)	1.58 µM (active)	
CC(C)CO/N=C1/C[C@@H](O)[C@@H](O)[C@@H]2[C@@H]3C(=O)N(Cc4ccc5c(c4)OCO5)C(=O)[C@H]3CC[C@@H]12		-17.6% [at 11.4 µM] (inactive)
CCNc1ncc2nc(-c3ccccc3)c(=O)n(C3CC3)c2n1	inactive	
N#Cc1cccc(-c2nc3cnc(N4CCOCC4)nc3n(C3CC3)c2=O)c1	inactive	
Cn1cccc1C(=O)N1CCC2(CCCN(c3cccc(-c4ccccc4)c3)C2)CC1	3.98 µM (active)	
Cc1ccc(-n2c3c(c(=O)[nH]c2=O)C(NS(=O)(=O)c2ccc(C)cc2)(C(F)(F)F)C(=O)N3)cc1 (centres undefined)	inactive	
O=C(O)c1nn(-c2ccc(Cl)cc2)c2c1C(=O)c1ccccc1C2=O		-5.15% [at 11.4 µM] (inactive)
COc1ccc2c(=O)c(-c3ccccc3C)c(C)oc2c1	17.8 µM (active)	
O=C(CSc1ccc(C(F)(F)F)cc1[N+](=O)[O-])Nc1ccccc1	inactive	
CCOc1cc2[nH]c(=S)n(CCC(=O)N3CCc4ccccc4C3)c(=O)c2cc1OCC	17.8 µM (active)	
CCN(CC)CCC(=O)Nc1ccc2c(c1)N(C(=O)CN(CC)CC)c1ccccc1CC2	inactive	
O=c1n(CCCN2CCN(c3cccc(Cl)c3)CC2)nc2ccccn12	inactive	
O=C(CCN1C(=O)S/C(=C\c2ccccc2)C1=O)Nc1ccc(S(=O)(=O)Nc2nccs2)cc1	1.58 µM (active)	
NCCSCCC(=O)O		-9.49% [at 11.4 µM] (inactive)
COc1ccc2c(Cl)c(-c3nnco3)sc2c1	inactive	
N#Cc1cccc(NC(=O)N2CCC3(CC2)CCN(C(=O)c2csnn2)CC3)c1	inactive	
O=C(CN(C(=O)CSc1nc2ccccc2o1)c1cccc(F)c1)NC1CCCCC1	2.24 µM (active)	
CC1Cc2ccccc2N1C(=O)CN1C(=O)COc2ccccc21 (centres undefined)	11.2 µM (active)	
CN1CCCN([C@@H](c2ccccc2)c2ccc(Cl)cc2)CC1		0.463% [at 25.6 µM] (inactive)
CC(C)Nc1cc(C(F)(F)F)nc(-c2ccccn2)n1	inactive	

Structure (SMILES)	AC50	activity, negative = inhibition
c1ccc(Nc2ncncc2-c2ccoc2)cc1		4.61% [at 2.29 µM] (inactive)
CN(C)S(=O)(=O)Oc1cccc(C(=O)Nc2ccccc2Cl)c1	5.01 µM (active)	
Cn1cccc1C(=O)N1CCC2(CCN(Cc3nccs3)CC2)CC1	inactive	
CCOC(=O)c1sc(NC(=O)CSc2nc(C)cc(C)n2)c(C#N)c1C	3.55 µM (active)	
CC(C)CO/N=C1/C[C@@H](O)[C@@H](O)[C@@H]2[C@@H]3C(=O)N([C@@H](C)c4ccccc4)C(=O)[C@H]3CC[C@@H]12		-15.7% [at 11.4 µM] (inactive)
O=C(CSc1nc2nc(-c3cccs3)cc(C(F)(F)F)c2c(=O)[nH]1)NCc1ccco1	0.631 µM (active)	
COC(=O)Cn1c(CN(Cc2ccccc2)Cc2ccccc2)nc2c1c(=O)[nH]c(=O)n2C	14.1 µM (active)	
CC(C)(CC(=O)Nc1ccccc1)C(=O)O		4.33% [at 11.4 µM] (inactive)
C=C1C(=O)O[C@@H]2[C@@H]1CC/C(C)=C\CC[C@@]1(C)O[C@H]21	inactive	
COc1ccc(CC(=O)NCc2ccccn2)cc1OC	inactive	
CCc1cc2c(nc1CC)CCN(CC/C(C)=N/O[C@@H](C)c1cn([C@H](CO)Cc3ccccc3)nn1)C2		1.31% [at 11.4 µM] (inactive) and -5.84% [at 11.4 µM] (inactive)
C[C@H](O/N=C1/[C@H]2O[C@@H]2[C@@H](O)[C@H]2[C@H]1CCn1c(=O)n(-c3ccccc3)c(=O)n12)c1cn([C@H]2COC[C@H]2O)nn1		0.305% [at 11.4 µM] (inactive)
CCOc1ccc(NC(=S)N(Cc2ccc(N(C)C)cc2)Cc2ccco2)cc1	1 µM (active)	
N[C@H](C(=O)O)C1[C@H](C(=O)O)[C@H]1C(=O)O (some centres undefined)	inactive	
CC(C)[C@](N)(C(=O)O)c1ccccc1		-6.77% [at 11.4 µM] (inactive)
Cc1nn(C)c(Cl)c1NC(=O)OCc1ccc(F)cc1	inactive	
NCCC(=O)NCCc1cnc[nH]1	inactive	
Fc1ccc(Nc2nc(-c3ccoc3)nc3ccccc23)cc1		8.98% [at 2.29 µM] (inactive)
O=c1[nH]c2cc(Br)cnc2nc1/C=C(\O)c1ccc(F)cc1	inactive	
COCCn1c(=O)c(-c2ccc(Cl)cc2)nc2cnc(Nc3ccccc3)nc21	inactive	
COc1ccc(C[C@@](C)(N)C(=O)O)cc1OC		-19.4% [at 25.6 µM] (inactive)
C#CCCCO/N=C1/C[C@@H](O)[C@@H](O)[C@@H]2[C@@H]3C(=O)N(CCC(=O)OCC)C(=O)[C@H]3CC[C@@H]12		2.98% [at 11.4 µM] (inactive)
Cc1ccc(C(=O)N/C(=C\c2ccc(Br)cc2)c2nc(=S)[nH][nH]2)cc1	8.91 µM (active)	

Structure (SMILES)	AC50	activity, negative = inhibition
O=C(C1=C(O)C(=O)N(Cc2ccco2)C1c1ccccc1)c1cccs1 (centres undefined)	8.91 µM (active)	
O=C(c1cc(-c2cccs2)on1)N1CCN(c2ccc(F)cc2)CC1	1.58 µM (active)	
O=C1[C@@H]2[C@H]3[C@H](O)[C@H](O)C/C(=N/OCc4ccccc4)[C@@H]3CC[C@H]2C(=O)N1c1ccc(F)cc1F		12.2% [at 11.4 µM] (inactive)
O=C(Oc1ccccc1)N1CCC2(CC1)CN(c1ccncc1)C2	3.16 µM (active)	
CC1CCc2cc(F)ccc2N1C(=O)CSc1nnc2c(n1)[nH]c1ccc(F)cc12 (centres undefined)	1.78 µM (active)	
CC(C(=O)NC1CCCC1)N(C(=O)c1snc(C(N)=O)c1N)c1ccc2c(c1)OCCO2 (centres undefined)	12.6 µM (active)	
COc1ccc(-c2nc3cnc(Nc4ccccc4)nc3n(CCC#N)c2=O)cc1	inactive	
O=[N+]([O-])c1ccc(N2CCCC2)cc1NCc1ccccc1	1.58 µM (active)	
CN[C@@H]1NC(=O)c2ccccc2N1Cc1ccc(F)cc1		4.34% [at 11.4 µM] (inactive)
Cc1c2c(nc3ccccc13)-c1cccc(=O)n1C2	inactive	
COc1cccc(Nc2ncc3nc(-c4ccccc4)c(=O)n(C)c3n2)c1	inactive	
OC[C@H]1NC[C@H](O)[C@@H](O)[C@H]1O	inactive	
CC(C)c1cccc2nc3c(c(C(C)(C)C)c12)Cn1c-3cccc1=O	10 µM (active)	
Cc1onc(-c2c(Cl)cccc2Cl)c1C(=O)Nc1ccc2c(c1)OCO2	1.41 µM (active)	
CC(=O)NCCNc1ncnc2ccc(-c3c(C)noc3C)cc12		27.1% [at 2.29 µM] (inactive)
NCCCc1c(-c2ccccc2)nc(N)[nH]c1=O		-12.1% [at 11.4 µM] (inactive)
CCOC(=O)N1CCC(NC(=O)CS(=O)(=O)Cc2nc(-c3cccc(OC)c3)oc2C)CC1	25.1 µM (active)	
O=C(Nc1cccc(F)c1)N1CCC2(CC1)CCN(C(=O)c1cnccn1)CC2	inactive	
C=CCNC(=O)c1ccc2nc(-c3ccccc3)c(-c3ccccc3)nc2c1	14.1 µM (active)	
COc1ccc(/C=N/NC(=O)c2ccccc2)cc1CN1CCN(c2ccc(F)cc2)CC1	11.2 µM (active)	
